PBM binding z-score data for 40 sequences are collected here from the supplement of paper PMC6555819.

The test concerns VDR:RXRa (NR concentration 270 nM, RXRa partner concentration 90 nM). The test is described as follows: PBM binding z-score (relative to random genomic background probes); higher = stronger binding; sequences stand for … in GC…GCGATTGACAGCGTAGAATGAAGG
The protocol:
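Protein-binding microarray (Agilent 4x180K custom design, double-stranded 60-nt probes: 5' GC cap, 34-nt variable region, 24-nt constant primer region; full probe sequence given). Purified or IVT nuclear receptor:RXRα heterodimers (3:1 NR:RXRα, mostly 270:90 nM) or homodimers were incubated for 1 h in PBS with 2% milk and no ligand, then detected with Alexa488 antibodies. Fluorescence from o1-orientation probes (~5 replicates averaged) was converted to z-scores against 500 random hg19 background probes. Variable regions are seed direct-repeat (DR0–DR5) sites, all their single-nucleotide variants and half-site ablations.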
The sequence CCTCCTGGGCCACGAAAGGTCATTGATTCAGTGA showed a PBM binding z-score of 4.04.

On to AATACAGGCTCACTAGGCCAGAGTAGGTACGAAT, for which the PBM binding z-score was -0.46.

Sequence TCATATAGGTAAAAGATGAAAGTCGGTGTGGTAA gave a PBM binding z-score of 0.912.

Consider ATATCTAGGTAAGACTCAGTTCAGTGAAGAACGC, for which the PBM binding z-score is 0.941.

TCTAGCAGCCCAGAGGGTCACTCAAGAGGTACGG had a PBM binding z-score of 1.1.

Sequence TCTATTAGTTTATTAGGGCAACCGAAACAGCGGA had a PBM binding z-score of 1.03.

TAGCCTAGGTCATTGGGCCAGAATAGTACGCATC returned a PBM binding z-score of 2.01.

CGTCCAAGGTCAATGTCAGTGAAAGAGACTCGAA showed a PBM binding z-score of 3.45.

In turn, CGAACGAGGACATGAGTTGATAGCAAATGCCGAT displayed a PBM binding z-score of 0.112.

Turning to CAAACTAGGTCTAAGGTCAAAGTCGAGCCAACCA, the PBM binding z-score is 4.26.

In turn, TCATATAGGTAAATGCTAGGTGAAAGTCCGATCT came in with a PBM binding z-score of 0.886.

As for CCTCGGTGGACAACAGGAGGTCAGAGCTGCCAGA, the PBM binding z-score was determined as 1.07.

Turning to TCTTGTAGAGCAAGCAGGTTAAGAAAGCCTGAGT, the PBM binding z-score was -0.323.

As for CCAAGCAGGCCAGGGTCACTCAAGCATTTCGCTT, the PBM binding z-score is 2.55.

Sequence CCGAGTAGGTTATGGGTCATTCAGGCAACGGTGA yielded a PBM binding z-score of 2.67.

Take AGAACGAGGGCACTGAGTTGATAGCACGGGTGGC: the PBM binding z-score amounted to 4.52.

As to TCGAGTAGGTTAGGGTCATTCAGAATGGCGTCGA, the PBM binding z-score worked out at 4.32.

The sequence CGACAAAGTTCAACTAAGGTAACGTAAAGCACGC showed a PBM binding z-score of 4.67.

Sequence TTACCAAGGTGAAAGATCGTTGATGCACGCCTTG returned a PBM binding z-score of 0.0935.

In turn, CGTCCCAGGTCAATGCTAGGTCAGTGAAAGCATT showed a PBM binding z-score of 3.68.

With ATCTCTAGGTAACAAGTTGAGTGAAAGAGAGGAC, the PBM binding z-score came out at 0.415.

Turning to GCTTGTAGATCGAGGTTAAGAAAGACTAAGCTAA, the PBM binding z-score was 0.413.

Sequence TCTATTAGTTCATTAGGGCAACCGAAACAGCGGA displayed a PBM binding z-score of 2.2.

The sequence CGAACTAGGTCATTGACAGGATAGTGAATAGTAA had a PBM binding z-score of 1.64.

Turning to TCTTGTAGATCATCAGGAGGTTAAGAAAGATCGA, the PBM binding z-score was 0.351.

For ATCTCTAGGTAAAGATAGATCAGTGAATGCAAAT, the PBM binding z-score turned out to be 0.00458.

AGTCAAAGTTCATCTAGGCAACGTAAGATATGCT: the PBM binding z-score is 4.9.

In the case of AGAATGAGGTTATTATGATCAGGGAATTGCGGTC, the PBM binding z-score came out at 1.65.

CGGCCAAGGTCAGCAGGTCAGTGAAAGCGACGTG: the PBM binding z-score came to 3.8.

Consider ATCGAAAGGTCGAAGGTGAGTTTACCCACCCGAA, for which the PBM binding z-score was determined as 4.33.

Regarding ATCGATAGGTCGAAGGTGAGTATACCCACCCGAA, the PBM binding z-score amounted to 0.776.

In turn, ATCGAAAGGGCGACGAGGTGAGTATACACCGTTT registered a PBM binding z-score of 1.32.

ATCCCTAGGTAAAGTTCAGTGAAAGATCGATAGA yielded a PBM binding z-score of 1.37.

CAAACTAGGTCAAGGTCGAAGTCGGTTTGTGCCA registered a PBM binding z-score of 3.27.

For the sequence TCAAGTAGGTTACCAATGGGGCATTCAGCTTTCT, the PBM binding z-score came out at 0.549.

Sequence TCGAGTTGGTTACCAATGGGGCATTCAGCTTTCT displayed a PBM binding z-score of -0.461.

The sequence ACAGACAGGAGATGAAGGTAACTCAGGCTATCAT yielded a PBM binding z-score of 0.143.

CGAACTAGGTCAGCCAGGACAGTGAATACATTGA yielded a PBM binding z-score of 3.1.

As for TCTGCTAGGTCGACGATGGTCAGCTAATCTGCTA, the PBM binding z-score was -0.229.

On to CAAACTAGGTCACGACAGGTCAAAGTCGAATGAC, for which the PBM binding z-score is 6.07.
